Measurements: PubChem BioAssay (NCI)
About 83,000 compounds went through this panel and 20% of them were active in at least one assay; those are over-represented in the sample as a whole.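 For each line, cells grew in 96-well plates with the test compound present at a single concentration for 48 hours.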 Unmarked numbers belong to inactive results. Calls of active or inactive are those of the source. The calls were made as follows: active = growth percent below 10; inactive = the rest.

System: HL-60(TB) leukemia
Assay: NCI-60 one-dose screen, 48 h (100 = growth as untreated, 0 = no growth, -100 = all killed)
Settings: 10 µM unless noted

SMILES | growth
CCCCCCc1nc2c(c(C)nn2-c2ccccc2)c2c1CCCCC2 | 108%
CCCCCCCCCCCCCCCCCCOc1ccccc1CC(=O)NCC[N+]1(C)CCOCC1 | -10.6% (active)
c1ccc(-c2nnc(-c3c[nH]c4ncccc34)s2)cc1 | 98.4%
